Screening results as filed in PubChem BioAssay.
Rows were chosen to be rich in hits. Some 6.1% of all compounds tested hit in one or more screens of this group.
D1 antagonist: antagonists of human D1 dopamine receptor; P21728; HEK293 TREx D1 cells, calcium flux, dopamine EC80; hits give low values; activity change, negative = inhibition, % at 10 µM; hit rate 3.2% among 360,000; AID 504652; in the data active = activity change below about -30%
Target sequence (P21728 whole entry, looked up): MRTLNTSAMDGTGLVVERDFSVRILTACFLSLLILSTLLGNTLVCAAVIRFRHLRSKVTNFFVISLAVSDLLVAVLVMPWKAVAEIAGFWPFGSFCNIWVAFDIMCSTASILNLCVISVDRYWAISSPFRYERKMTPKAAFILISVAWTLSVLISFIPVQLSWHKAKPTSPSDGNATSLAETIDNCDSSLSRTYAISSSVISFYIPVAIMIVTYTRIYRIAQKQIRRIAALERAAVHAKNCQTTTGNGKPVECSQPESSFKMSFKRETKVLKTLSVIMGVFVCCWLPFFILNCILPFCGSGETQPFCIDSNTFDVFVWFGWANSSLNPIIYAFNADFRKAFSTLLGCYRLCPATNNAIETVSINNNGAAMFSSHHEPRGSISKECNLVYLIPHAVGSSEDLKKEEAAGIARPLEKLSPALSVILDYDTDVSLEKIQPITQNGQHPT
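Antagonism measured as reduced calcium response to an EC80 dopamine addition following 180 s compound pre-read; cells were inducible HEK293 Trex D1 plated overnight at 30 C, read kinetically at 1 cycle/sec.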
D1 potentiator: human D1 dopamine receptor positive modulation; P21728; HEK293 TREx D1 cells, calcium flux, dopamine EC20 potentiation; potentiation, % at 10 µM; hit rate 0.036% among 360,000; AID 504651; in the data active = potentiation above about 30%
DRD3 agonist: activates the human D3 dopamine receptor; P35462; D3R DiscoveRx beta-arrestin cells, luminescence, 90 min; max activation, %; hit rate 0.58% among 410,000; in the data active = max activation above about 30%
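Agonist-mode cell screen: cells plated at 1500/well and incubated overnight at 37 °C, then exposed to library compounds for 90 min at 37 °C. Detection reagent was added for 30–60 min at room temperature, and luminescence was read.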
D3 antag: antagonists of human D3 dopamine receptor | P35462 | D3R cells, DiscoveRx beta-arrestin luminescence, antagonist mode; hits give low values | max response, negative = inhibition, % | hit rate 2.5% among 360,000; in the data active = max response below about -50%; inconclusive = no clear call, values can overlap the other calls
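Cells plated overnight at 1500 cells/well, then exposed to library compounds with dopamine controls for 90 minutes at 37 degrees C. DiscoveRx reagent added for 30–60 minutes at room temperature; luminescence read, quantitative HTS format.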
D1 ag: agonists of human D1 dopamine receptor. HEK293 T-REx D1 cells, calcium flux, agonist mode. AID 504660. P21728. hit rate 1% among 360,000. activation, % at 2 µM; in the data active = activation above about 30%
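Agonism was scored from calcium flux recorded over 180 s (1 read/s) after pintool compound addition, following a 10-cycle baseline. Cells were inducible force-coupled HEK293 TREx D1, plated overnight at 30 C and loaded with no-wash calcium dye.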
Each line names hits and unclear results; the compound was inactive in the other large screens.

COc1ccc(N2C(=O)c3cccc4c(N(C)CCO)ccc(c34)C2=O)cc1	D1 ag 49.4
CC1=NN(c2nc(-c3ccc(C)cc3)cs2)C(=O)C1N=Nc1cccc(O)c1 (configuration not stated)	none
COC(=O)C1CCN(c2ccc([N+](=O)[O-])cc2)CC1	none
O=C(Nc1cccc([N+](=O)[O-])c1)C1C2CCCCC21 (configuration not stated)	none
CCOc1ccc(NC(=O)Cn2c(=O)n(Cc3ccc4c(c3)OCO4)c(=O)c3ccc(C(=O)NC4CCCCC4)cc32)cc1	none (no result: D3 antag)
N=c1sccn1CC(=O)NCCc1ccc(Cl)cc1Cl	D3 antag -50 (no result: D1 antagonist)
O=S(=O)(c1cccc(F)c1)N1CCC(c2nc3ccccc3s2)CC1	none (no result: D3 antag)
CC1CCC(NC(=O)CCc2cn(Cc3ccc(F)cc3)c3ccccc23)CC1 (configuration not stated)	none (no result: D3 antag)
CCN(CC)CCC(=O)N1C/C(=C/c2ccccc2)C(=O)/C(=C\c2ccccc2)C1	none (no result: D1 antagonist, D1 potentiator, D1 ag)
Cc1cccc(C(=O)Nc2ccc(N3CCC(N4CCCCC4)CC3)c(C(=O)O)c2)c1	none (no result: D3 antag)
Cc1ccc(S(=O)(=O)N2CCCCC2)cc1NC(=O)Cn1ncc(Cl)c(Cl)c1=O	D3 antag -63.7 (no result: D1 antagonist, D1 potentiator, D1 ag)
CCn1cc(/C=C(/C#N)S(=O)(=O)c2ccccc2)cn1	none
CCOc1ccc(S(=O)(=O)N2CCC(C(=O)N3CCN(C)CC3)CC2)cc1Cl	none
COc1ccc(NS(=O)(=O)c2ccc(OC)c(NC(=O)CNC(=O)c3ccc(OC)cc3)c2)cc1	none
COc1ccc(NC(=O)Nc2c(C)n(C)n(-c3ccccc3)c2=O)cc1	D3 antag inconclusive
COc1ccccc1CNCC(O)(c1ccc(Cl)cc1)c1ccc(Cl)cc1	D3 antag -83
COc1ccccc1N1CCN(C2CCCN(Cc3cccc(O)c3)C2)CC1 (configuration not stated)	D1 antagonist -50
COc1cccc(C2=CC(c3ccc(C)cc3)n3ncnc3N2)c1 (configuration not stated)	none (no result: DRD3 agonist, D3 antag)
CCCn1cnc2c(sc3nc4c(cc32)CSC(C)(C)C4)c1=O	D1 antagonist -40.6
C[C@@H](C(=O)Nc1ccc2ccccc2c1)[C@@H]1C[C@@]1(C)[C@@H](NC(=O)c1ccccc1)c1ccccc1	none
Cc1cccc(C(=O)NC2CC3CCCC(C2)N3Cc2ccccc2)c1 (configuration not stated)	D1 antagonist -30, D3 antag -112
CC1=C(c2ccc(C)c(C)c2)S(=O)(=O)N=C1N1CCC(C(=O)N2CCCCC2)CC1	none (no result: D3 antag)
CCCOc1ccc(-c2nonc2NC(=O)c2oc3ccc(Cl)cc3c2C)cc1OCCC	none (no result: D3 antag)
CCOC(=O)c1ccc(COC(=O)CNS(=O)(=O)c2ccccc2)cc1	D1 antagonist -33
CC(=O)N[C@@H](C=O)[C@H](O)[C@H](O)[C@@H](O)CO	none (no result: D1 antagonist, D1 potentiator, D3 antag, D1 ag)
COc1cccc(Cc2nc3ccccc3nc2SCC(=O)NCCc2ccccc2)c1	none (no result: D3 antag)
CCOC(=O)N1CCN(C(=O)c2oc3ccc(S(=O)(=O)N4CCCCC4)cc3c2C)CC1	DRD3 agonist 44.0
COc1ccccc1-c1nnc(SCC(=O)Nc2ccc(N3CCOCC3)cc2)n1C	D1 antagonist -36.2
Cc1cccc(C)c1OCCn1nnc2ccccc21	D1 antagonist -42
C=C1CC[C@@H]2[C@](C)(CO)[C@H](O)CC[C@@]2(C)[C@@H]1/C=C/C1=CCOC1=O	none
C/C(=N\NC(=O)c1nnn(-c2nonc2N)c1-c1ccc2c(c1)OCO2)c1ccccc1	D1 ag 34
CCN(CC)c1ccc(-n2c(C)cc(C=O)c2C)cc1	D1 antagonist -32
Cc1ccc(NS(=O)(=O)c2cc(C(=O)N(C)C)ccc2C)cc1C	D1 antagonist -36.6
CCN(Cc1ccccc1)C(=O)C(C)OC(=O)c1cc(S(=O)(=O)Nc2c(C)n(C)n(-c3ccccc3)c2=O)ccc1C (configuration not stated)	D1 antagonist -69
CCN(CC)S(=O)(=O)c1ccc2oc(SCc3ccc(F)cc3)nc2c1	D1 antagonist -36
COc1ccc(N2C(=O)C3ON(C4SC(=S)N(C)C4(C)C)C(c4ccc(Cl)cc4)C3C2=O)cc1 (configuration not stated)	none
Cc1cccc(Cn2c(=O)n(Cc3ccccc3)c(=O)c3sc4ccccc4c32)c1	none (no result: D3 antag)
COc1cccc(CNC(=O)c2ccc(CSc3nc4ccncc4n3Cc3cccc(C)c3)cc2)c1	none (no result: D3 antag)
O=C(O)CCN1CCc2ccccc21	none
CCOC(=O)C(C)N1C(=O)S/C(=C/c2cc(C)n(-c3ccncc3)c2C)C1=O (configuration not stated)	none
Cc1ccc(NC(=O)N2CCN(c3ccc(Cl)c(Cl)c3)CC2)cc1	D1 antagonist -30 (no result: D3 antag)
CC(C)C[C@H](NC(=O)c1nc[nH]c1C(=O)NC(c1ccccc1)c1ccccc1)C(=O)OC(C)(C)C	D1 antagonist -32.8
Cc1nc(C(=O)O)sc1C1(C)CC(c2cccc([N+](=O)[O-])c2)=NO1 (configuration not stated)	none (no result: D1 antagonist, D1 potentiator, D1 ag)
O=c1cc(-c2ccccc2)nc2c(-c3ccccc3)c(C(F)(F)F)[nH]n12	D1 antagonist -31
O=C(C1CC1)N1CCc2cc(Br)cc(S(=O)(=O)NCc3ccco3)c21	D1 antagonist -31, D3 antag inconclusive
CC(=O)c1ccc(N2CCN(C(=S)Nc3cccc(F)c3)CC2)cc1	D1 antagonist -40.0
Fc1ccc(Nc2ncnc3onc(-c4cccc(Cl)c4)c23)c(F)c1	D1 antagonist -45 (no result: D3 antag)
CCN1CCN(c2ccc([N+](=O)[O-])c(Sc3nc4ccccc4[nH]3)c2)CC1	D3 antag -94
O=C(NCc1ccc2c(c1)CCN2C(=O)c1ccccc1)c1ccco1	none (no result: D3 antag)
CCC1=NN(C(=O)Cc2ccccc2)C(O)(c2ccncc2)C1 (configuration not stated)	D1 antagonist -41
CCN(CC)C(=O)Nc1ccc(OCC(O)CNC(C)(C)C)c(C(C)=O)c1 (configuration not stated)	none (no result: D1 antagonist, D1 potentiator, D3 antag, D1 ag)
COc1ccc(OC)c(NC(=O)Cn2cnc3sc(C)c(S(=O)(=O)N4CCN(c5ccccc5OC)CC4)c3c2=O)c1	none (no result: D3 antag)
Cc1ccc(CN2CCC(NC(=O)c3ccccc3)CC2)cc1	D3 antag -96
CN(C)c1ccc(/C=C/c2nc3ccccc3c(=O)[nH]2)cc1	D1 ag 38.5
CC(=C/c1ccccc1)/C=N/Nc1nc(N2CCCCC2)nc(N2CCCCC2)n1	DRD3 agonist 32
CCOC(=O)c1c(C)c(-c2ccccc2)n(CC(=O)NC2CCCCCC2)c1C	none (no result: D3 antag)
NNC(=O)CN1C(c2cccc(Cl)c2)=Nc2ccc(Br)cc2C1c1ccccc1 (configuration not stated)	D3 antag inconclusive
CC#CCC(C)[C@H](O)/C=C/[C@@H]1[C@H]2C/C(=C/CCCC(=O)O)C[C@H]2C[C@H]1O (some centres not stated)	none (no result: D1 antagonist, D1 potentiator, D3 antag, D1 ag)
COC(=O)CC#N	none (no result: D1 antagonist)
O=C(COC(=O)COc1ccccc1)Nc1cccc([N+](=O)[O-])c1	D1 antagonist -34
O=C(CN(C(=O)CNS(=O)(=O)c1ccccc1)C1CCCC1)NCC1CCCO1 (configuration not stated)	D3 antag -53
CC(C)(C)OC(=O)N1CCC(c2c(C(=O)NCCN3CCC(Cc4ccccc4)CC3)cnn2-c2ccccc2)CC1	D1 ag 56 (no result: D3 antag)
